Data as given in PubChem BioAssay AID1159580 (chemical genetic matrix, 2015).
Values joined by “and” are separate entries in the source; they are usually repeats but may differ in a detail not shown here. Identical values can stand only once. Screen size: about 5,500 compounds; about 2,000 (36%) were called active. Not shown: some 18% with an inconclusive outcome. Cut-off read from the data, not from the text of the source: active = normalized growth mostly below about 0.91 (no sharp cut-off); inconclusive = no clear call, values can overlap the other calls; inactive = mostly above about 0.92. This is one part of the list.

Assay: chemical genetic growth profiling, strain panel (AID 1159580);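 note: tested at 20 µM; growth read once vehicle control cultures reached saturation at 30 °C; 1 = growth at the plate median or of vehicle wells; lower values mean less growth of the strain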
Conditions: S. cerevisiae deletion strains, growth OD

Measured: normalized growth

Oc1c(I)cc(I)c2cccnc12
active: locus YAL013W, strain DEP1, active compounds read low 0.071 | locus YAL021C, strain ccr4, active compounds read low 0.091 | locus YAL026C, strain drs2, active compounds read low 0.0859 | locus YAL030W, strain snc1, active compounds read low 0.0764 | locus YBL061C, strain skt5, active compounds read low 0.0816 | locus YBR009C, strain hhf1, active compounds read low 0.0997 | locus YBR021W, strain FUR4, active compounds read low 0.129 | locus YBR023C, strain chs3, active compounds read low 0.077 | locus YBR171W, strain sec66, active compounds read low 0.114 | locus YBR229C, strain ROT2, active compounds read low 0.0677 | locus YBR231C, strain swc5, active compounds read low 0.0701 | locus YBR279W, strain paf1, active compounds read low 0.0764 | locus YCL011C, strain gbp2, active compounds read low 0.135 | locus YCL016C, strain dcc1, active compounds read low 0.0819 | locus YCL029C, strain bik1, active compounds read low 0.101 | locus YCL061C, strain MRC1, active compounds read low 0.0902 | locus YCL069W, strain vba3, active compounds read low 0.0885 | locus YCR088W, strain abp1, active compounds read low 0.0854 | locus YDL005C, strain med2, active compounds read low 0.104 | locus YDL035C, strain GPR1, active compounds read low 0.067 | locus YDL040C, strain nat1, active compounds read low 0.073 | locus YDL074C, strain BRE1, active compounds read low 0.104 | locus YDL101C, strain DUN1, active compounds read low 0.084 | locus YDL185W, strain tfp1, active compounds read low 0.0824 | locus YDL192W, strain arf1, active compounds read low 0.103 | locus YDR001C, strain nth1, active compounds read low 0.0844 | locus YDR069C, strain doa4, active compounds read low 0.0819 | locus YDR101C, strain arx1, active compounds read low 0.0994 | locus YDR137W, strain rgp1, active compounds read low 0.0996 | locus YDR150W, strain NUM1, active compounds read low 0.078 | locus YDR159W, strain sac3, active compounds read low 0.107 | locus YDR162C, strain NBP2, active compounds read low 0.0632 | locus YDR195W, strain ref2 0.337 | locus YDR297W, strain sur2, active compounds read low 0.0803 | locus YDR318W, strain mcm21, active compounds read low 0.101 | locus YDR334W, strain swr1, active compounds read low 0.0842 | locus YDR335W, strain msn5, active compounds read low 0.0856 | locus YDR388W, active compounds read low 0.0882 | locus YDR392W, strain spt3, active compounds read low 0.13 | locus YDR502C, strain sam2, active compounds read low 0.106 | locus YEL003W, strain gim4, active compounds read low 0.127 | locus YEL037C, strain rad23, active compounds read low 0.0807 | locus YEL061C, strain CIN8 (second series), active compounds read low 0.0847 | locus YEL061C, strain CIN8, active compounds read low 0.073 | locus YER015W, strain faa2, active compounds read low 0.0857 | locus YER016W, strain bim1, active compounds read low 0.0805 | locus YER110C, active compounds read low 0.115 | locus YER111C, strain swi4, active compounds read low 0.103 | locus YER155C, strain BEM2 (second series), active compounds read low 0.126 | locus YER155C, strain BEM2, active compounds read low 0.0881 | locus YER167W, strain BCK2, active compounds read low 0.0711 | locus YFR010W, strain ubp6, active compounds read low 0.0943 | locus YGL078C, strain dbp3, active compounds read low 0.258 | locus YGL086W, strain mad1, active compounds read low 0.0789 | locus YGL167C, strain pmr1, active compounds read low 0.0938 | locus YGL173C, strain kem1, active compounds read low 0.0913 | locus YGL227W, strain vid30, active compounds read low 0.0911 | locus YGL240W, strain doc1, active compounds read low 0.106 | locus YGL248W, strain PDE1, active compounds read low 0.0617 | locus YGL253W, strain hxk2, active compounds read low 0.0781 | locus YGR078C, strain PAC10, active compounds read low 0.0681 | locus YGR135W, strain pre9, active compounds read low 0.102 | locus YGR252W, strain gcn5, active compounds read low 0.308 | locus YHR013C, strain ard1, active compounds read low 0.141 | locus YHR027C, strain rpn1, active compounds read low 0.0845 | locus YHR030C, strain SLT2, active compounds read low 0.0746 and 0.163 | locus YHR079C, strain IRE1 (second series), active compounds read low 0.0873 | locus YHR079C, strain IRE1, active compounds read low 0.135 | locus YHR094C, strain hxt1, active compounds read low 0.0952 | locus YHR129C, strain ARP1, active compounds read low 0.0776 | locus YHR142W, strain chs7, active compounds read low 0.103 | locus YHR200W, strain rpn10, active compounds read low 0.2 | locus YIL066C, strain RNR3, active compounds read low 0.0647 | locus YIL073C, strain SPO22, active compounds read low 0.136 | locus YIL125W, strain kgd1, active compounds read low 0.174 | locus YIR030C, strain dcg1, active compounds read low 0.095 | locus YJL092W, strain hpr5, active compounds read low 0.0768 | locus YJL095W, strain BCK1 (second series), active compounds read low 0.0748 | locus YJL095W, strain BCK1, active compounds read low 0.081 and 0.123 | locus YJL115W, strain asf1, active compounds read low 0.102 | locus YJL129C, strain trk1, active compounds read low 0.148 | locus YJL134W, strain LCB3, active compounds read low 0.0694 | locus YJL154C, strain vps35, active compounds read low 0.0817 | locus YJL164C, strain tpk1, active compounds read low 0.0873 | locus YJL166W, strain qcr8, active compounds read low 0.0859 | locus YJL168C, strain set2, active compounds read low 0.0922 | locus YJL187C, strain SWE1 (second series), active compounds read low 0.064
